From paper PMC13494018
Values without a mark were called inactive. The rule behind the calls is not given here.

Molecular target: CD276, Q5ZPR3
Sequence (Q5ZPR3 whole entry): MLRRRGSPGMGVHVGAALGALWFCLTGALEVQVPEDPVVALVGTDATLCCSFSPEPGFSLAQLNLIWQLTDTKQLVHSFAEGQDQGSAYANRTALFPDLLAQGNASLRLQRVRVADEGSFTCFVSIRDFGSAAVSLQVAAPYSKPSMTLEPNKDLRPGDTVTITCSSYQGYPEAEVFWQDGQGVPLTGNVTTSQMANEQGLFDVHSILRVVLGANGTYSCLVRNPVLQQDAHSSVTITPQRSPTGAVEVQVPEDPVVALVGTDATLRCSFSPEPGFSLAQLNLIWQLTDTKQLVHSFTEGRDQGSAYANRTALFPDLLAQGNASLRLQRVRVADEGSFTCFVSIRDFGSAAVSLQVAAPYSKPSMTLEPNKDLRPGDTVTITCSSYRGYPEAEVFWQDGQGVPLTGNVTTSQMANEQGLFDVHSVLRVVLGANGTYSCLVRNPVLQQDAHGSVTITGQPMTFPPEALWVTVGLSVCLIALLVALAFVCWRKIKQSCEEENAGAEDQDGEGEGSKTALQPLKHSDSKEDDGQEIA

B1: design_612_bdadb936-3f14-48ad-830f-718e38d81c30_1931_dldesign_0_cycle1_af2pred (protein)
chain: SMEELEKKREEAEKGLEEIKELAKKAAEGAKDPATAAATMAEALEKLEEYKETIELAKEVGEELAEKVRAAVNELLANVARAGAVAAA
  binding in a display sort: not found

B2: design_612_bdadb936-3f14-48ad-830f-718e38d81c30_2140_dldesign_0_cycle1_af2pred (protein)
chain: DAAAAALAAAHIAKLNAIAKEGIEAAKKGDPEANAEKAVAKINAAASAAVKEMTALGANGSYITQVLQAAAEAIKKVREAAKKAK
  binding in a display sort: not found

B3: design_612_bdadb936-3f14-48ad-830f-718e38d81c30_2117_dldesign_0_cycle1_af2pred (protein)
chain: EEERAAAVNAAMQAIIALQQAGQALEASGDPAAKAKGKEAYAKAGEYQKLLKEYNDDVEKVKEIAKDAAAAAAEYAAAVKKAQAA
  binding in a display sort: not found

B4: design_612_bdadb936-3f14-48ad-830f-718e38d81c30_1747_dldesign_0_cycle1_af2pred (protein)
chain: SAADVAAATQKALKKQAEKLLELAKEAAAKDKEEAKKYAKAAKKLAELMVLAGEQAGTGAEAKKEAEKIKKEVEKVVKEA
  binding in a display sort: not found

B5: design_613_5efed0bc-64ba-423b-b3f9-a246574e49bb_395_dldesign_0_cycle1_af2pred (protein)
chain: SKTAEDGIKFIKELTEIAKAAAAAGQPKSVVETIRKTLEHATKVFAAAAAEDNPEYAEKVKKAGEEALKEADKAIAA
  binding in a display sort: not found

B6: design_612_bdadb936-3f14-48ad-830f-718e38d81c30_2254_dldesign_0_cycle1_af2pred (protein)
chain: GAAEAEEAARREEAKKLAEEYLKKVEEAAKESTGKAVEVMVKGVKELLEIGDKETANALAQEATRIISAAVRA
  binding in a display sort: not found

B7: design_612_bdadb936-3f14-48ad-830f-718e38d81c30_2023_dldesign_0_cycle1_af2pred (protein)
chain: AEAETLGSLARGAISFLRTAAAYLRRKAAAAADPATAATLNAYADRLEALAEAAAKAVEEGKYEEAVALAEEGVALALEGAAAAA
  binding in a display sort: not found

B8: design_613_5efed0bc-64ba-423b-b3f9-a246574e49bb_341_dldesign_0_cycle1_af2pred (protein)
chain: SEMIEKIKELGEEAKKIGKEGLAGTPEEMLKAAEKLRELMKEISRLAAEAMKESPEVEEIALAGGEALSIAAEEIAKLQAAAAAA
  binding in a display sort: not found

B9: design_613_5efed0bc-64ba-423b-b3f9-a246574e49bb_260_dldesign_0_cycle1_af2pred (protein)
chain: AAAVGEGSKLVIEGIKALAEAAQRVAFDPEIQAKLMAQAAKATRALVQGAADPATALELAKKALEEAKKAVKEAEKVLA
  binding in a display sort: not found

B10: design_612_bdadb936-3f14-48ad-830f-718e38d81c30_1730_dldesign_0_cycle1_af2pred (protein)
chain: AAAAAVAKVKAAKEKAKELLEEARKLAKEDPEKAGEVLNKALTYVSKVAAQAAKDGPEAAAAAAKVLGEVLDEVAEIEKLRKEIAA
  binding in a display sort: not found

B11: design_613_5efed0bc-64ba-423b-b3f9-a246574e49bb_896_dldesign_0_cycle1_af2pred (protein)
chain: AQAEAARQAAVDALAKSGEAAVKAMKEDPERASKRASGAIANLRLLGDEETAEKVAKKLLEEAKKLGEEAYEIAKKEVEKAKENVEA
  binding in a display sort: not found

B12: design_612_bdadb936-3f14-48ad-830f-718e38d81c30_1696_dldesign_0_cycle1_af2pred (protein)
chain: SAEILAAQAKALELMKEAAKYNRKAGGKTAELALEAAKYATKAISYFATGEKKAEGEEEYKKAEEKLKEVKKKAA
  binding in a display sort: not found

B13: design_613_5efed0bc-64ba-423b-b3f9-a246574e49bb_304_dldesign_0_cycle1_af2pred (protein)
chain: AEAAKAAAVALAAAMLALADALAKAGDFGTALAIATLGARIVDTVVGPEAGAAFQAQRDAVISSNARAAIAAA
  binding in a display sort: not found

B14: design_613_5efed0bc-64ba-423b-b3f9-a246574e49bb_35_dldesign_0_cycle1_af2pred (protein)
chain: DQARADALIAAVDAAVAAAEAALAEDPELGLAKGAEASALIVEALKASAELSPAERARLAAALNAATARLLKVQAAAREQLA
  binding in a display sort: not found

B15: design_612_bdadb936-3f14-48ad-830f-718e38d81c30_1961_dldesign_0_cycle1_af2pred (protein)
chain: MERLEKIEKRIEEIEKVVEEAEKKVKEGTITGEDALRLNKALAEARRIAEEAAKLDPELAKRAQAVAERASRVLVEGNKLLVA
  binding in a display sort: not found

B16: design_613_5efed0bc-64ba-423b-b3f9-a246574e49bb_418_dldesign_0_cycle1_af2pred (protein)
chain: AGAEAAAHLNAAFASLSKGLISTDPAEAQKYFDEAKAHLDKARALAAKDPAVAAEVQAAVDKITDLLEGGKAAR
  binding in a display sort: not found

B17: design_612_bdadb936-3f14-48ad-830f-718e38d81c30_1983_dldesign_0_cycle1_af2pred (protein)
chain: EEKVREEAKEAIEKAKEAVEKLKEAAKADPRLAVAAKAATAALEKAKELLEENPESALKLAKTTLDLAEATLAAAA
  binding in a display sort: not found

B18: design_613_5efed0bc-64ba-423b-b3f9-a246574e49bb_150_dldesign_0_cycle1_af2pred (protein)
chain: GEKEKAVKEAKEAAEETEKVAKEAIKAAKAAGNEAAAKMAEALAKNAKKALEEAKKGTLEEAKKNLKYIESNLKNAKLILEGQ
  binding in a display sort: not found

B19: design_612_bdadb936-3f14-48ad-830f-718e38d81c30_1832_dldesign_0_cycle1_af2pred (protein)
chain: MEKAKELVKKIKELARKIKELAERLKADPSTAEQDLKEVNEALSEALELQKKVAEIGSPEDAEEANKELGKAQRAALEAHRAAAELA
  binding in a display sort: not found
